CXXC DNA block – inhibitors of human MLL CXXC domain-DNA interaction; MLL-CXXC / FITC-HOXA9 DNA fluorescence polarization; Potency, µM (series often up to 115 µM), inactives show top-dose activity change, negative = inhibition, most hits filed as inhibitors; hit rate 0.037% among 290,000; AID 2662; active = well fitted inhibition curve with a large enough effect in the polarisation, with a control signal flat, not every such curve was filed as active; inconclusive = small, poorly fitted or top-dose-only effect, or effect the other way, or a change in a side signal; inactive = no such curve, though single readings can be large or run the other way; the % refers to the polarisation; note: potency is the fitted concentration of half-maximal effect
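Steps: dispense CXXC domain solution (7 uM) → pin compounds or unlabeled HOX-A9 DNA control → 5 min ambient → add FLSN-HOX-A9 solution (50 nM) → spin → 30 min ambient → fluorescence polarization. Tris pH 7.5/NaCl/DTT/BSA buffer.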
Menin MLL FP TR – displaces Texas Red mutant MLL peptide from human menin; O00255; Menin + Texas Red MLL mutant peptide, fluorescence polarization; Potency, µM (titrated, usually from 61.6 µM), inactives show at the top dose FP activity change, negative = inhibition, usual class: inhibitors; hit rate 0.23% among 270,000; AID 1768; active = well fitted inhibition curve with a large enough effect in the polarisation, with a control signal flat, not every such curve was filed as active; inconclusive = small, poorly fitted or top-dose-only effect, or effect the other way, or a change in a side signal; inactive = no such curve, though single readings can be large or run the other way; the % refers to the polarisation; note: potency is the fitted concentration of half-maximal effect; % of control where 0% means no effect
Menin MLL FP FL – menin-MLL binding inhibition, fluorescein peptide. 290,000 tested, under 10 active. Fluorescence polarization, fluorescein-MLL peptide displacement from menin. AID 1766. FP activity change, % at 61.4 µM; active = well fitted curve in the direction sought with a large enough effect in the polarisation, not every such curve was filed as active; inconclusive = small, poorly fitted or top-dose-only effect, or effect the other way, or a change in a side signal; inactive = no such curve, though single readings can be large or run the other way; the % refers to the polarisation; note: % of control where 0% means no effect
CtBP-E1A blk – inhibitors of CtBP/E1A interaction; AlphaScreen GST-E1A/His-CtBP binding, 1536-well; stronger effect = lower value; AID 651724; activity change, % (concentration not given with the values); hit rate 0.49% among 340,000; note: % is set by controls: 0 for no effect and ±100 for the full control effect
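Homogeneous bead-based format: GST-tagged E1A captured on glutathione donor beads, His-tagged CtBP on nickel acceptor beads; compounds precede bead addition by 2 h at 37 °C.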
Six1-Eya2 inh – Six1/Eya2 interaction inhibition; activity change, % (test concentration not listed); AlphaScreen GST-Six1/His-Eya2 binding, biochemical; stronger effect = lower value; AID 651725; hit rate 0.56% among 360,000; Q15475+O00167; note: % is set by controls: 0 for no effect and ±100 for the full control effect
Target sequence (O00167 whole entry, looked up): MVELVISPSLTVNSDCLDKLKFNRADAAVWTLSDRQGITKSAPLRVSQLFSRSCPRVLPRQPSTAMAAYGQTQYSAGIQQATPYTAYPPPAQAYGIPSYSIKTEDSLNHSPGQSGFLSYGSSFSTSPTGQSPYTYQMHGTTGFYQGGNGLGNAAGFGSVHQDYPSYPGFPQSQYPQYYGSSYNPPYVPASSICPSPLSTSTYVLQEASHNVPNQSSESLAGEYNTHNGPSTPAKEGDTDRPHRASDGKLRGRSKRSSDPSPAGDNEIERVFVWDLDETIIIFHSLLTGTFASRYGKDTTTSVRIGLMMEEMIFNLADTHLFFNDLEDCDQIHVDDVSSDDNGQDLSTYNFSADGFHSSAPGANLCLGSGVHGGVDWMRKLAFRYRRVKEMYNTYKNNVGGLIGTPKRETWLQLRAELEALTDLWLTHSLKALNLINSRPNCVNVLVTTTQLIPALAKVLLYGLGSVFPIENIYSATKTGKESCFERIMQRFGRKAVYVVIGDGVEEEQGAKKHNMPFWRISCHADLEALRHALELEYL
Target sequence (Q15475 whole entry, looked up): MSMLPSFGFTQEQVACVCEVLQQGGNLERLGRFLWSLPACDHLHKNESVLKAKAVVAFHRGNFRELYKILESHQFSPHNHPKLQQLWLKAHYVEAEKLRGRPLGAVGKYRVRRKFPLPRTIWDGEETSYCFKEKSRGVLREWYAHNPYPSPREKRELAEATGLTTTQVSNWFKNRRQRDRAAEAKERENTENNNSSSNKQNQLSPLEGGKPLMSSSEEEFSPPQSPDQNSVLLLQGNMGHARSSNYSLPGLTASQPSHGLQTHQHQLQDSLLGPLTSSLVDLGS
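Compounds are tested against tagged Six1 and Eya2 proteins bridged by glutathione donor and nickel acceptor beads; after a one-hour incubation at 37 °C without light, AlphaScreen emission is recorded.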
GLS inh – glutaminase GLS (human) inhibition. AID 624170. hit rate 0.21% among 410,000. GLS enzymatic activity, qHTS titration. Potency, µM (top dose mostly 45.5 µM), without a hit: at the highest dose activity change, negative = inhibition, actives largely listed as inhibitors; active = well fitted inhibition curve with a large enough effect; inconclusive = small, poorly fitted or top-dose-only effect, or another doubt; inactive = no such curve, though single readings can be large or run the other way; note: potency is the fitted concentration of half-maximal effect; % is set by controls: 0 for no effect and ±100 for the full control effect
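Two-point fluorescence kinetic (t0, 30 min RT) for hKGA; glutamate detected via glutamate oxidase–HRP–Amplex Red. Substrate: 1 mM L-glutamine solution; buffer 45 mM KH2PO4, pH 8.2.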
Starred values were filed as active, the others as inactive; ? = inconclusive; . = no result shown; [ ] = another dose, or the depositor's remark. Sampled rows, rich in hits. Any-hit rate of the full collection: about 0.83%. Cut-off read from the data, not from the text of the source, unless noted: active = activity change below about -65%; inconclusive = mostly about -30% to -63%; inactive = weaker than that.

SMILES | CXXC DNA block | Menin MLL FP TR | Menin MLL FP FL | CtBP-E1A blk | Six1-Eya2 inh | GLS inh
O=C1C(NS(=O)(=O)c2ccc(Cl)cc2)=C(N2CCCCC2)C(=O)c2ccccc21 | 6.0% | ? | 3.4 | -81.2* | -80.4* | 7.2%
O=C(Nc1ccccc1F)c1ccc2c(Cl)c3c(nc2c1)CCC3 | . | . | . | . | . | 0.1%
Cc1coc2c(C)c3oc(=O)c(CCC(=O)NCCc4ccccc4)c(C)c3cc12 | . | . | . | . | . | 1.4%
CN(C1CCS(=O)(=O)C1)S(=O)(=O)c1ccccc1 (centres undefined) | -5.7% | 1.0% | 4.4 | 3.5 | 1.7 | 15.8µM*
COc1cc(/C=N/NC(=O)/C(=C/c2ccccc2)CCO)ccc1O | 2.0% | 0.4% | 3.7 | -0.6 | -9.4 | 33.1%
CSc1nnc2c(n1)OC(C)=Nc1ccccc1-2 | -12.3% | -4.8% | 0.7 | -22.1 | -66.5* | 4.1%
Cc1ccccc1NC(=O)CSc1n[nH]c(-c2ccccn2)n1 | 7.5% | -4.2% | 3.2 | -93.6* | -91.7* | 3.3%
CC(C)N1CCc2c(sc(N)c2C#N)C1 | 8.4% | -1.5% | ? | 1.8 | -1.2 | 14.1µM*
COc1ccc(NC(=O)CSc2nc(-c3ccco3)cc(C(F)(F)F)n2)cc1 | . | . | . | . | . | 1.7%
Cn1c(=O)cc(OCC(=O)N2CCN(c3ccc(F)cc3)CC2)c2ccccc21 | . | . | . | . | . | 24.4%
CC(C)OP(=O)(c1ccc(N(C)C)cc1)C(O)c1ccc(N(C)C)cc1 (centres undefined) | 15.0% | 10µM* | 2.1 | . | 2.0 | -2.8%
CCCCCCCCCCCCCCCC(=O)OC[C@@H](NC(=O)C(Cl)Cl)[C@H](O)c1ccc([N+](=O)[O-])cc1 | . | . | . | . | . | 18.6%
CC1CCC2C(=O)OC(Cc3ccccc3)CN2C1c1ccc(Br)cc1 (centres undefined) | . | -1.0%[11.7 µM] | 0.0[11.7 µM] | . | . | .
Cc1cccnc1NCc1ccc(O)c2ncccc12 | 59.8% | -3.9% | -1.7 | -91.1* | -90.3* | 5.1%
NCc1csc(Nc2ncccn2)n1 | . | . | . | -80.6* | -72.5* | 17.1%
Cc1ccc(OCC(=O)c2c(N)n(C)c(=O)n(C)c2=O)c([N+](=O)[O-])n1 | . | . | . | -12.4 | ? | 14.1µM*
Cc1nc2ccc(S(=O)(=O)NC(C(=O)N3CCN(c4ccc(Cl)cc4)CC3)C(C)C)cc2s1 (centres undefined) | . | . | . | . | . | 41.1%
CCc1cc2c(=O)[nH]c(N3CCCC3)nc2s1 | 6.8% | 0.5% | -0.3 | -14.5 | 6.5 | 2.9%
O=[N+]([O-])c1ccc(Cl)c(/C=N/n2c(-c3ccncc3)n[nH]c2=S)c1 | -0.2% | . | -2.2 | -72.9* | -78.9* | 8.3%
N[C@H]1CCN(O)C1=O | . | 1.7% | 2.7 | . | . | .
Cc1ccc(-c2nn(-c3ccccc3)cc2/C=C2\SC(=S)N(CC(=O)O)C2=O)cc1 | -2.9% | . | -1.8 | . | -1.4 | 56.2%
COc1cccc(-c2nc(CS(=O)CC(=O)N3CCN(c4cccc(C(F)(F)F)c4)CC3)c(C)o2)c1 (centres undefined) | . | . | . | . | . | -23.5%
Nc1ccccc1S(=O)(=O)Nc1cccc2cccnc12 | . | ? | -3.2 | . | . | .
CCCN1C=CC(=C/C=C(\C#N)C(=O)OCC)C=C1 | ? | 17.4% | ? | . | . | .
Cc1sc2nc(SCC(=O)Nc3ccc(Cl)c(C(=O)O)c3)[nH]c(=O)c2c1C | . | . | . | 7.2 | 6.3 | 0.0%
SMILES | CXXC DNA block | Menin MLL FP TR | Menin MLL FP FL | CtBP-E1A blk | Six1-Eya2 inh | GLS inh
COc1ccc(N(CC(=O)Nc2cc(Cl)ccc2OC)S(=O)(=O)c2c(C)[nH]c(=O)[nH]c2=O)cc1 | -24.5% | ? | 0.7 | -94.6* | -90.4* | 14.4%
N=C(N)c1ccc(N=Nc2c(O)ccc3c2[nH]c2ccccc23)cc1 | . | . | . | -66.5* | ? | 20.3%
Cc1cc(Nc2ccccc2C(=O)O)n(-c2ccc([N+](=O)[O-])cc2)n1 | 2.4% | . | 2.0 | . | -81.4* | -0.9%
O=C1CC(c2ccccc2)n2nc(NC(=O)c3ccccc3)nc2N1 (centres undefined) | 2.6% | -18.3% | 1.6 | 1.8 | -1.4 | .
CCCCCCCCCCCCCCCC(=O)O[C@H]1[C@@H](O)[C@@H](O)[C@@H]([C@H](NC(=O)[C@@H]2C[C@@H](CCC)CN2C)[C@H](C)Cl)O[C@@H]1SC | . | . | . | . | . | -12.4%
COc1ccc(C(N)c2nccc3cc(OC)c(OC)cc23)cc1OC (centres undefined) | 2.3% | -22.7% | 0.0 | ? | -75.5* | -14.6%
CC(NC(=O)C1CCN(C(=O)N2CCOc3ccc(Cl)cc32)CC1)c1ccccc1 (centres undefined) | . | . | . | . | . | -1.2%
C/C(=N\Nc1c(Cl)c(Cl)nc(C(=O)O)c1Cl)c1ccc(O)cc1 | -2.4% | -18.2% | -1.2 | ? | -66.6* | 1.2%
COc1cccc(/C=N/NC(=O)c2ccc3nc[nH]c3c2)c1O | 35.9% | . | 2.5 | -96.1* | -86.8* | 6.3%
COc1ccc(-n2nc([N+](=O)[O-])c(=NCCC3=CCCCC3)n2O)cc1 | 1.4% | -2.6% | 1.3 | ? | -69.6* | 6.1%
COc1cccc(C=NNC(=O)c2ccncc2)c1O | . | . | . | -94.0* | -80.0* | 6.0%
CNc1ccc(-c2nc3ccccc3s2)cc1 | . | ? | -2.1 | . | . | .
Cc1cc(NC(=O)CSc2nnc(-c3ccc(O)cc3)o2)no1 | -6.1% | . | -8.0 | -28.7 | ? | -13.5%
C/C=C(\C)C(=O)Nc1cccc(C2=NOC3(C2)C[C@@H](C(N)=O)N(C(=O)c2ccccc2C(=O)c2ccccc2)C3)c1 (some centres undefined) | 9.2% | . | 13.7 | -3.4 | -3.2 | 3.4%
CC(C)COP(=O)(c1ccc(N(C)C)cc1)C(O)c1ccc(N(C)C)cc1 (centres undefined) | 11.8% | ? | 2.2 | -1.4 | -4.9 | 16.8%
Cc1cc(C)n(CCC(=O)N/N=C/c2ccc(O)cc2)n1 | 3.6% | 13.3% | 3.8 | 3.1 | -8.0 | -1.8%
COCc1cc(CN2CCN(C)CC2)c(O)c2ncccc12 | 1.5% | -18.4% | -1.9 | -93.5* | -91.7* | 36.7%
Cc1cc(NC(=O)CSc2nnc(CNC(=O)c3c(F)cccc3F)o2)no1 | 15.0% | 10.1% | 2.5 | -80.1* | ? | -1.3%
CCOc1ccccc1N1C(=O)CC(Sc2ncccc2C(=O)O)C1=O (centres undefined) | -2.0% | 9.8% | 3.7 | 8.9 | 2.7 | 17.8µM*
Oc1c(C(c2ccccn2)N2CCC(Cc3ccccc3)CC2)cc(Cl)c2cccnc12 (centres undefined) | 15.9% | -12.4% | ? | -67.7* | -88.5* | -18.8%
C[C@@H]1CCC[C@]2(C)CCCC[C@@]12O | . | -1.3% | -1.5 | . | . | .
CN1CCN(C2=C(NS(=O)(=O)c3ccccc3)C(=O)c3ccccc3C2=O)CC1 | -6.6% | -0.9% | -7.3 | -10.1 | -5.1 | 21.9%

Screening data (PubChem)
